SMILES strings stand for the structures. Inconclusive results are not listed. Entries that show only a call come without a potency. Activity calls are given as the source filed them. Calls follow the shape of the dose curve; as a rule, active = well fitted cell-killing curve with a large enough effect; inconclusive = small, poorly fitted or top-dose-only effect; inactive = flat fitted curve, though single readings scatter.
Potency is read from the fitted curve at half-maximal effect.

The experiment can be described thus: Cell Viability - LYMP2-010 (AID 981). Also: nearly all actives have a fitted effect of over 55% in size. To be noted: LYMP2-010 lymphoblastoid cell viability, qHTS; series mostly up to 92.2 µM. The text has this: NIH Chemical Genomics Center [NCGC]
NIH Molecular Libraries Screening Centers Network [MLSCN]
National Institutes of Environmental Health Sciences [NIEHS]
National Toxicology Program [NTP]
We have developed a 1536-well cell-based assay for quantitative high throughput screening (qHTS) against a number of cell lines to determine in vitro cytotoxicity of small molecules. This particular assay uses a human lymphoblastoid cell line (LYMP2-010) purchased from Coriell Institute for Medical Research.
NCGC Assay Protocol Summary:
The CellTiter-Glo luminescent cell viability assay (Promega) is a homogeneous method to measure the number of viable cells in culture. The end point readout of this assay is based on quantitation of intracellular ATP, an indicator of metabolic activity, using the luciferase reaction. Luciferase catalyzes the oxidation of beetle Luciferin to oxyluciferin and light in the presence of ATP. The luminescent signal is proportional to amount of ATP present.
Using the CellTiter-Glo luminescent cell viability assay, the amount of cellular ATP was measured in the lymphoblastoid cell line with complete culture medium following compound treatment for 24 hours. The assay was performed in opaque white Kalypsys 1536-well plates. In the screen, tetraoctylammonium bromide was used as positive control. Library compounds were measured for their ability to cause acute toxicity in the cell line, as reflected by a decrease in intracellular ATP levels, in a concentration-dependent manner. […] AC50 values were determined from concentration-response data modeled with the standard Hill equation.
qHTS protocol for CellTiter Glo lymphoblastoid cellular assay
[Step] [Parameter] [Value] [Description]
1. Reagent; 5 uL; 2500 lymphoblastoid cells/well
2. Time; 5 hr; 37 C incubation
4. Controls; 23 nL; Tetraoctylammonium bromide 6.4pM to 92 uM
5. Time; 24 hr; 37 C incubation
6. Reagent; 5 uL; CellTiter Glo reagent
7. Time; 30 min; Room Temperature
8. Detection; Luminescence; Viewlux plate reader
Keywords: cell viability, cytotoxicity, lymphoblastoid cell line, luminescence, NTPHTS, NTPHTS_NCGC, NIEHS, DSSTox, MLSMR, MLSCN, NIH Roadmap, qHTS, NCGC
(qHTS replaces the single test concentration by a dilution series.)
Turning to `Cc1ccc(N)c(N)c1`, the Potency is 12.6 µM (active). Then `COc1c(C(C)(C)C)cc([N+](=O)[O-])c(C)c1[N+](=O)[O-]`, with “inactive”. Under `Clc1ccc(C(Cl)(Cl)Cl)c(Cl)c1` stands “inactive”. Under `Nc1ccc(Cc2ccc(N)cc2)cc1` stands “inactive”; under `OCCBr`, “inactive”. As for `O=Cc1ccc2c(c1)OCO2`, the Potency entry was “inactive”. With `Oc1ccc(Cl)c(Cl)c1Cl`, the Potency entry is “inactive”. Under `CC(=O)NNc1ccccc1` stands “inactive”; under `CCCCOCC1CO1` (stereo not given), “inactive”. Then `ClC(Cl)Br`, with “inactive”. Then `CC(=O)CCC(C)=O`, with “inactive”. In the case of `[O-][Cl+]O`, the Potency entry was “inactive”. `CCC[N+](=O)[O-]`: the Potency entry was “inactive”. Regarding `Cc1ccc2c(c1N)C(=O)c1ccccc1C2=O`, the Potency result is “inactive”.

`Nc1ccc(-c2ccc(N)c(Cl)c2)cc1Cl`: the Potency result was “inactive”.

`O=S(=O)(Cl)c1ccccc1`: the Potency result is “inactive”. Regarding `Clc1cccc(Cl)c1Cl`, the Potency entry is “inactive”. Then `Clc1cccc(Cl)c1`, with “inactive”; and `O=[N+]([O-])c1ccc(O)c([N+](=O)[O-])c1`, with “inactive”.

Take `C=CCBr`: the Potency result is “inactive”. Then `CC(C)CON=O`, with “inactive”; and `C/C=C/C=O`, with “inactive”. Then `CCC#N`, with “inactive”; and `NC1CCC(CC2CCC(N)CC2)CC1` (stereo not given), with “inactive”; and `O=[N+]([O-])c1c(Cl)c(Cl)c(Cl)c(Cl)c1Cl`, with “inactive”.

In the case of `Cc1ccc(N)cc1N`, the Potency result is “inactive”. Then `ClC(Cl)c1ccccc1`, with “inactive”. Consider `CCN(N=O)C(N)=O`, for which the Potency result is “inactive”. Under `ClC(Cl)C(Cl)Cl` stands “inactive”; under `C=CCCC#N`, “inactive”.

With `O=C(O)CCl`, the Potency result was “inactive”.

Regarding `Nc1ccc(-c2ccccc2)cc1`, the Potency entry was “inactive”. Under `CCOP(=S)(OCC)SCCSCC` stands “inactive”; under `Nc1c(Cl)cc([N+](=O)[O-])cc1Cl`, “inactive”; under `Cc1ccc(OP(=O)(Oc2ccc(C)cc2)Oc2ccc(C)cc2)cc1`, “inactive”. Under `c1ccc(P(c2ccccc2)c2ccccc2)cc1` stands “inactive”; under `CCN(CC)N=O`, “inactive”. Then `OCCOCCO`, with “inactive”; and `CCC(Cl)[N+](=O)[O-]` (stereo not given), with “inactive”; and `Oc1ccc(Cl)c(Cl)c1`, with “inactive”.

(Values after PubChem BioAssay (NCATS).)
